# Data reported in PubChem BioAssay AID720492 (Broad Institute, 2013).
# Unmarked numbers belong to inactive results.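 Rule for the calls: active = unnormalized dose curve rising to cross level 40 at or below the top tested dose; inconclusive = flat fit at moderately raised activity, or poor fit; inactive = the rest.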
# Test: miR-27b level by RT-PCR, dose response, miR-122 / miR-27b project, Huh7 cells, cherry-pick, activator set (AID 720492)
# Settings: Huh7 miR-27b levels, qRT-PCR, 48 h; series mostly up to 35 µM; miR-27b level change (relative expression (fold, unnormalized)): at the top concentration
row,Compound,"miR-27b level change (relative expression (fold, unnormalized))"
1,C[C@H]1CN([C@@H](C)CO)C(=O)c2cc(C#Cc3ccccc3F)cnc2O[C@@H]1CN(C)C(=O)C1CCCCC1,0.511
2,CN1C(=O)c2cc(NC(=O)c3cccc(F)c3)ccc2OC[C@@H]2O[C@@H](CC(=O)O)CC[C@H]21,0.836 [at 30 µM]
3,C[C@@H]1CN([C@@H](C)CO)S(=O)(=O)c2ccc(C#Cc3ccncc3)cc2O[C@@H]1CN(C)C(=O)C1CCOCC1,0.541
4,C[C@H]1CN([C@@H](C)CO)C(=O)c2cc(C#Cc3ccccc3F)cnc2O[C@H]1CN(C)C(=O)C1CCCCC1,0.998
5,CO[C@@H]1CN(C)C(=O)c2cc(NS(=O)(=O)c3ccc(Oc4ccccc4)cc3)ccc2OC[C@H](C)NC[C@@H]1C,1.39
6,CO[C@@H]1CN(C)C(=O)c2cc(NC(=O)c3cccc(Oc4ccccc4)c3)ccc2OC[C@H](C)NC[C@@H]1C,0
7,C[C@H](CO)N1C[C@H](C)[C@@H](CN(C)C(=O)C2CCOCC2)Oc2cc(C#Cc3ccncc3)ccc2S1(=O)=O,0.401
8,C[C@@H]1CN([C@H](C)CO)S(=O)(=O)c2ccc(/C=C/c3ccccc3)cc2O[C@@H]1CN(C)C(=O)c1cccnc1,0.812
9,CN1C(=O)c2cc(NC(=O)c3cccc(F)c3)ccc2OC[C@@H]2O[C@@H](CC(=O)O)CC[C@@H]21,1.95
10,COCC(=O)N(C)C[C@H]1Oc2cc(C#Cc3cccnc3)ccc2S(=O)(=O)N([C@@H](C)CO)C[C@H]1C,0.748
11,COc1ccc(S(=O)(=O)N(C)C[C@@H]2Oc3ncc(/C=C/c4ccccc4)cc3C(=O)N([C@@H](C)CO)C[C@@H]2C)cc1,0.977
12,COc1cccc(-c2ccc3c(c2)O[C@H](CN(C)C(=O)C2CCOCC2)[C@H](C)CN([C@@H](C)CO)S3(=O)=O)c1,0.717
13,C[C@H]1CN([C@@H](C)CO)C(=O)c2cc(-c3ccc(C#N)cc3)cnc2O[C@H]1CN(C)C(=O)Nc1ccc(C(F)(F)F)cc1,0.634
14,CCCC#Cc1ccc2c(c1)O[C@H](CN(C)C(=O)COC)[C@H](C)CN([C@@H](C)CO)S2(=O)=O,0.45
15,CN1C(=O)c2cc(NC(=O)c3cccc(F)c3)ccc2OC[C@H]2O[C@@H](CC(=O)O)CC[C@@H]21,0.548
16,CN1C(=O)c2cc(NC(=O)c3cccc(F)c3)ccc2OC[C@H]2O[C@@H](CC(=O)O)CC[C@H]21,0.814
17,Cc1cccc(NC(=O)Nc2ccc3c(c2)C(=O)N(C)[C@@H]2CC[C@@H](CC(=O)NCc4ccccc4Cl)O[C@H]2CO3)c1,0.77
18,COCC(=O)N(C)C[C@H]1Oc2cc(-c3ccccc3F)ccc2S(=O)(=O)N([C@@H](C)CO)C[C@H]1C,0.955
19,COCC(=O)N(C)C[C@H]1Oc2cc(C#Cc3cccnc3)ccc2S(=O)(=O)N([C@H](C)CO)C[C@H]1C,0.997
20,C[C@H]1CN([C@@H](C)CO)S(=O)(=O)c2ccc(C#Cc3ccncc3)cc2O[C@@H]1CN(C)C(=O)C1CCOCC1,0.367
21,CN1C(=O)c2cc(NC(=O)c3cccc(F)c3)ccc2OC[C@@H]2O[C@H](CC(=O)O)CC[C@@H]21,1.47
